Measured values as given in the supplement of paper PMC10849652.
Targets with a hit are over-represented here; the source holds about 8,800 in all. About 0.5% of all pairs of compound and target were hits.

Tests used:
Experiment in all cases: log2 fold change, soluble protein after heating vs DMSO (PISA); higher = thermal stabilisation; K562 lysate, 10 uM; active = over 0.2 and 3.5 SD of the protein, either way, in both replicates (recomputed)
erlotinib = compound: C#Cc1cccc(Nc2ncnc3cc(OCCOC)c(OCCOC)cc23)c1 [erlotinib]
Outline: (§1)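 A 30 min treatment with 10 μM compound was applied to crude K562 extract at 1 mg/mL protein in PBS pH 7.4 with 1 mM MgCl2. Heating for 3 min spanned 48°C-58°C, after which aliquots were pooled, adjusted to 0.5% NP-40 at 4°C and spun at 21,000xg for 90 min. TMTpro 16plex LC-MS/MS of the supernatant, with channel sums equalised, gave values recorded as log-two fold change in thermal stability against solvent controls, from duplicates.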

[1] = compound: C/C(=N\NC(=O)C1=CC(=CC=C1)S(=O)(=O)N2CCOCC2)/C3=C(C=CC(=C3)Cl)O
Outline: as §1

[2] = compound: C1=CC(=CC=C1C2=NC3=C(N2)C=C(C=C3)C(=O)N)OC4=CC=C(C=C4)Cl
Outline: as §1

[3] = compound: C1=CC2=C(C=CC(=C2)/C=C\3/C(=O)NC(=NCC4=CC=CS4)S3)N=C1
Outline: as §1

[4] = compound: C1=CC2=NC=CN=C2C=C1/C=C/3\C(=O)NC(=O)S3
Outline: as §1

[5] = compound: C1=CC=C(C=C1)C2=NC(=C(N2)C3=CC=NC=C3)C4=CC(=C(C=C4)Cl)O
Outline: as §1

[6] = compound: C1=CC=C2C(=C1)C3=NNC4=CC=CC(=C43)C2=O
Outline: as §1

[7] = compound: C1CCN(C1)C(=O)NC2=CC=CC(=C2)NC3=NC=C(C(=N3)NCCC4=CN=CN4)Br
Outline: as §1

[8] = compound: C1CN(CCC1(CC2=CC=C(C=C2)Cl)N)C3=NC=NC4=C3C=CN4
Outline: as §1

IRAK-1-4 Inhibitor I = compound: C1COCCN1CCN2C3=CC=CC=C3N=C2NC(=O)C4=CC(=CC=C4)[N+](=O)[O-] [IRAK-1-4 Inhibitor I]
Outline: as §1

ibrutinib = compound: C=CC(=O)N1CCC[C@@H](n2nc(-c3ccc(Oc4ccccc4)cc3)c3c(N)ncnc32)C1 [ibrutinib]
Outline: as §1

[9] = compound: CC(=O)c1cnc2ccc(-c3cc(Cl)c(O)c(Cl)c3)nc2c1N[C@H]1CC[C@H](CN(C)C)CC1
Outline: as §1

ralimetinib = compound: CC(C)(C)Cn1c(N)nc2ccc(-c3[nH]c(C(C)(C)C)nc3-c3ccc(F)cc3)nc21 [ralimetinib]
Outline: as §1

[10] = compound: CC(C)(O)CC(=O)NCCn1ccc2ncnc(Nc3ccc(Oc4cccc(C(F)(F)F)c4)c(Cl)c3)c21
Outline: as §1

[11] = compound: CC(C)C1=C2N=C(C=C(N2N=C1)NCC3=CC=CC=C3)NCCCCCCN
Outline: as §1

[12] = compound: CC1=C(C(CC(=O)N1)C2=CC=C(C=C2)C(F)(F)F)C(=O)NC3=C(C=C4C(=C3)C=NN4)F
Outline: as §1

[13] = compound: CC1=C(C2=C(C=C1)C(=O)C3=CC=CC=C3N2CCCN)C
Outline: as §1

[14] = compound: CC1=C(C=C(C=C1)NC(=O)C2=CC(=CC=C2)C(C)(C)C#N)NC3=CC4=C(C=C3)N=CN(C4=O)C
Outline: as §1

[15] = compound: CC1=C(C=C(C=C1)NC(=O)C2=CC(=CC=C2)N(C)C)NC(=O)C3=CC=C(C=C3)O
Outline: as §1

[16] = compound: CC1=CC=C(C=C1)SC2=C3C=C(SC3=CN=C2)C(=O)N
Outline: as §1

Measured: log2 fold change

SDHA (UniProt P31040)
inactive: erlotinib 0.001 | [1] 0.034 | [2] 0.109 | [3] -0.006 | [4] 0.005 | [5] -0.005 | [6] 0.025 | [7] -0.009 | [8] 0.004 | IRAK-1-4 Inhibitor I 0.011 | ibrutinib -0.015 | [9] 0 | ralimetinib 0.043 | [10] 0.049 | [11] -0.01 | [12] 0.004 | [13] 0.008 | [14] 0.014 | [15] -0.015 | [16] 0.002

RBM5 (UniProt P52756)
Chain of UniProt P52756 (P52756 whole entry, looked up): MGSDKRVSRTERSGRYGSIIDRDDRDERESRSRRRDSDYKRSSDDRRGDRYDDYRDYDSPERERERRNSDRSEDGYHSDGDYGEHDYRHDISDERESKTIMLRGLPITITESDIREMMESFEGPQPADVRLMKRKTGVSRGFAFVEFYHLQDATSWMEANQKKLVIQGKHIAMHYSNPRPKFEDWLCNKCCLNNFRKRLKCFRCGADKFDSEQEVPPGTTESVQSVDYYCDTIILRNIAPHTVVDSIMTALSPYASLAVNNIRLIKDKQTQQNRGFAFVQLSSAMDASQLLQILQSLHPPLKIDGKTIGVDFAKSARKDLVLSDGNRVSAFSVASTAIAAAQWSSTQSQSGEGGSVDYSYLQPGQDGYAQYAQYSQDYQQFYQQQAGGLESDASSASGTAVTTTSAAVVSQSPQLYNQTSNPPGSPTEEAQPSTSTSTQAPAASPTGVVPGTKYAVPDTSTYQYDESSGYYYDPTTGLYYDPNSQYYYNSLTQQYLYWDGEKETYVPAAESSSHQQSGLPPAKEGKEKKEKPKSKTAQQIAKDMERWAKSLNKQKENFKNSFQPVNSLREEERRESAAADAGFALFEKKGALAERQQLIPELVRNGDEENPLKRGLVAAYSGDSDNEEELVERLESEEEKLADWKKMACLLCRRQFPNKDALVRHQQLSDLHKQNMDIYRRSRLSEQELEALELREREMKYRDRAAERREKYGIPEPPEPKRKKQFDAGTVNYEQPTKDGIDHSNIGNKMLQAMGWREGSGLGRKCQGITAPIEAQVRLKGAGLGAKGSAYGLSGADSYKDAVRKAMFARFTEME
inactive: erlotinib 0.095 | [1] -0.042 | [2] 0.054 | [3] 0.006 | [4] -0.006 | [5] 0.015 | [6] -0.121 | [7] -0.021 | [8] -0.001 | IRAK-1-4 Inhibitor I -0.023 | ibrutinib -0.017 | [9] 0.03 | ralimetinib 0.004 | [10] 0.042 | [11] -0.141 | [12] -0.004 | [13] 0.065 | [14] 0.035 | [15] -0.007 | [16] -0.06

RABGGTB (UniProt P53611)
Chain of UniProt P53611 (P53611 whole entry, looked up): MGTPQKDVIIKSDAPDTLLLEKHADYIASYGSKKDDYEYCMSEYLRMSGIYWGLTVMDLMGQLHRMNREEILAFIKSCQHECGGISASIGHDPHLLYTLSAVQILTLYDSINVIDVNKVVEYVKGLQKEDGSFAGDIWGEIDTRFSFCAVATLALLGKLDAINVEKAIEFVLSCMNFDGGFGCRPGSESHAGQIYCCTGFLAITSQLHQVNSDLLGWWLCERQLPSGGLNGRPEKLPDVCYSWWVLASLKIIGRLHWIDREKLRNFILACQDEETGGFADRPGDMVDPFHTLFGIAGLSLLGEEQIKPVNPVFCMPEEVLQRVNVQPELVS
inactive: erlotinib 0.01 | [1] 0.026 | [2] -0.015 | [3] 0.021 | [4] 0.04 | [5] -0.023 | [6] -0.093 | [7] -0.029 | [8] 0.003 | IRAK-1-4 Inhibitor I 0.03 | ibrutinib -0.017 | [9] -0.042 | ralimetinib 0.018 | [10] -0.052 | [11] 0.015 | [12] -0.002 | [13] -0.006 | [14] -0.013 | [15] 0.048 | [16] 0.013

RAD51C (UniProt O43502)
Chain of UniProt O43502 (O43502 whole entry, looked up): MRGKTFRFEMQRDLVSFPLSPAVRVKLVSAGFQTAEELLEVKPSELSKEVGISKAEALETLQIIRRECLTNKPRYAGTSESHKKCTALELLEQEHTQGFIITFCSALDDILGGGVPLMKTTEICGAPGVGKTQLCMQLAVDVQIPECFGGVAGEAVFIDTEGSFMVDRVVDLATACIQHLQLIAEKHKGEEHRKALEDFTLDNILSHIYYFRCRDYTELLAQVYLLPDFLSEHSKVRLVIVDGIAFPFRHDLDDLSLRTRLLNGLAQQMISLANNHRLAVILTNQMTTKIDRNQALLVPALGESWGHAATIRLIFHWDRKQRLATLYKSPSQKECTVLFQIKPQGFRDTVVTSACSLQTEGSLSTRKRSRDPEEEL
inactive: erlotinib 0 | [1] -0.053 | [2] 0.023 | [3] -0.074 | [4] -0.003 | [5] 0.001 | [6] -0.004 | [7] 0.017 | [8] 0.02 | IRAK-1-4 Inhibitor I -0.051 | ibrutinib -0.015 | [9] 0.055 | ralimetinib 0.044 | [10] 0.009 | [11] 0.067 | [12] -0.015 | [13] -0.039 | [14] 0 | [15] -0.037 | [16] -0.051

RAB5IF isoform 5 (UniProt Q9BUV8)
Chain of UniProt Q9BUV8 (Q9BUV8 whole entry, looked up): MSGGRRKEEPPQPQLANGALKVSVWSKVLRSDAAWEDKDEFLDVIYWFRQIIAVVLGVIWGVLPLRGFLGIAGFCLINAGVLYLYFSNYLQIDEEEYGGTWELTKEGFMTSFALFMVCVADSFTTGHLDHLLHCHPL
inactive: erlotinib 0.193 | [1] 0.021 | [2] 0.082 | [3] 0.001 | [4] -0.052 | [6] -0.036 | [7] -0.065 | [8] 0.034 | ibrutinib -0.039 | [9] -0.029 | [11] -0.163 | [12] 0.086 | [13] -0.165 | [16] 0.073

RAD50 isoform 2 (UniProt Q92878)
inactive: erlotinib -0.009 | [1] -0.007 | [2] 0.019 | [3] 0.006 | [4] -0.014 | [5] -0.023 | [6] -0.039 | [7] 0.005 | [8] -0.01 | IRAK-1-4 Inhibitor I -0.054 | ibrutinib 0.002 | [9] -0.01 | ralimetinib 0.01 | [10] 0.018 | [11] 0 | [12] -0.001 | [13] 0.03 | [14] 0 | [15] 0.017 | [16] -0.006

RAP1B (UniProt F5GZG1)
inactive: erlotinib -0.028 | [1] 0.332 | [2] 0.101 | [3] -0.048 | [4] -0.206 | [6] -0.08 | [7] -0.081 | [8] 0.04 | ibrutinib 0.01 | [9] -0.021 | [11] 0.061 | [12] 0.036 | [13] 0.019 | [14] -0.124 | [16] 0.117

QRSL1 (UniProt Q9H0R6)
Chain of UniProt Q9H0R6 (Q9H0R6 whole entry, looked up): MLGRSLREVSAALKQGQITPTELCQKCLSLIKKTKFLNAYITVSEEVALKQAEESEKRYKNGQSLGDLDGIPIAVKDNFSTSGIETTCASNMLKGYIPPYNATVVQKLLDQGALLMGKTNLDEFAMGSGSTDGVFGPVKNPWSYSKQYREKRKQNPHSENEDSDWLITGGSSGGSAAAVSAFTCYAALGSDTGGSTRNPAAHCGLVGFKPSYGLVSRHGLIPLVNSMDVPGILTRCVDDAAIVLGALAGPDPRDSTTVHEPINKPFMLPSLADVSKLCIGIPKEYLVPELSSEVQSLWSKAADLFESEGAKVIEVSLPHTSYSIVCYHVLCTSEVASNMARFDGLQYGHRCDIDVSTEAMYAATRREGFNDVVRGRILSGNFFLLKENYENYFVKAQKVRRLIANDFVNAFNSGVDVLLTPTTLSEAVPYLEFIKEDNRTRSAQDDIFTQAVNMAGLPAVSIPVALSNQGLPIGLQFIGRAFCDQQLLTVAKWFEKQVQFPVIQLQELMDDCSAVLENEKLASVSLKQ
inactive: erlotinib -0.01 | [1] -0.003 | [2] 0.004 | [3] -0.14 | [4] -0.111 | [5] 0.002 | [6] 0.116 | [7] -0.017 | [8] 0.022 | IRAK-1-4 Inhibitor I -0.01 | ibrutinib -0.171 | [9] -0.059 | ralimetinib 0.018 | [10] -0.064 | [11] 0.066 | [12] -0.003 | [13] -0.073 | [14] -0.041 | [15] 0.027 | [16] 0.076

RALA (UniProt P11233)
inactive: erlotinib 0.007 | [1] -0.146 | [2] -0.035 | [3] -0.04 | [4] 0.031 | [5] -0.012 | [6] 0.003 | [7] -0.016 | [8] 0.002 | IRAK-1-4 Inhibitor I 0.04 | ibrutinib 0.009 | [9] -0.01 | ralimetinib 0.006 | [10] -0.05 | [11] 0.034 | [12] -0.002 | [13] -0.001 | [14] 0.057 | [15] -0.048 | [16] -0.023

RAC2 (UniProt P15153)
inactive: erlotinib 0.009 | [1] 0.018 | [2] 0.014 | [3] -0.035 | [4] -0.01 | [5] 0.012 | [6] 0.034 | [7] 0.069 | [8] -0.036 | IRAK-1-4 Inhibitor I 0.024 | ibrutinib 0.094 | [9] -0.04 | ralimetinib 0.07 | [10] -0.027 | [11] 0.047 | [12] -0.005 | [13] 0.017 | [14] -0.022 | [15] 0.045 | [16] -0.014

RAPGEF4 (UniProt Q8WZA2)
Chain of UniProt Q8WZA2 (Q8WZA2 whole entry, looked up): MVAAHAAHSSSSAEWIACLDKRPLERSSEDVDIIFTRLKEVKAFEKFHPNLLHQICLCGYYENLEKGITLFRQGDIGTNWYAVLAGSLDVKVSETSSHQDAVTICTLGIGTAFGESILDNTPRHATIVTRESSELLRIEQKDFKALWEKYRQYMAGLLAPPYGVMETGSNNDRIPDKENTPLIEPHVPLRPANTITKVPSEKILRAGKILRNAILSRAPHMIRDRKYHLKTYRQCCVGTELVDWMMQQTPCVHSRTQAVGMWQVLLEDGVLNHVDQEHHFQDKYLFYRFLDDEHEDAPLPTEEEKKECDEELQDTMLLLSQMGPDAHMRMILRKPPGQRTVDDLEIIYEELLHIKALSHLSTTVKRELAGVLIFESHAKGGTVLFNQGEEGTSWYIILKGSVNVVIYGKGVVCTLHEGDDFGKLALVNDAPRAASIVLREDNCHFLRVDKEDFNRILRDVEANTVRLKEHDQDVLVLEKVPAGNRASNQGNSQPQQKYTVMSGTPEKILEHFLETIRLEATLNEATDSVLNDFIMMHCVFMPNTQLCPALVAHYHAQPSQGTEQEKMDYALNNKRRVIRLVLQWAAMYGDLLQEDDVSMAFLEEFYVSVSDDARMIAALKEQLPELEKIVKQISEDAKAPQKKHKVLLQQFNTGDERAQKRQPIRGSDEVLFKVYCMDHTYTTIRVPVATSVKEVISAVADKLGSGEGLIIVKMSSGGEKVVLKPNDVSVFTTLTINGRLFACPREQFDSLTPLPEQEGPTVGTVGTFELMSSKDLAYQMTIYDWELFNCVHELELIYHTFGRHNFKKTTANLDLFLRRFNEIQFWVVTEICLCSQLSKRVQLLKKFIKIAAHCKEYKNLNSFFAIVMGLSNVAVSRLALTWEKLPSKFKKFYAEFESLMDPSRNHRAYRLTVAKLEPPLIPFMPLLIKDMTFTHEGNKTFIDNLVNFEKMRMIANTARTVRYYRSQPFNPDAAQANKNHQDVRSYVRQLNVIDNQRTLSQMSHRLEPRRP
inactive: erlotinib 0.181 | [1] 0.057 | [2] 0.049 | [3] -0.016 | [4] -0.019 | [5] -0.092 | [6] -0.195 | [7] -0.043 | [8] 0.12 | IRAK-1-4 Inhibitor I 0.184 | ibrutinib -0.026 | [9] -0.129 | ralimetinib -0.001 | [10] -0.328 | [11] 0.044 | [13] 0.046 | [14] 0.442 | [15] -0.004 | [16] -0.166

REEP6 (UniProt Q96HR9)
Chain of UniProt Q96HR9 (Q96HR9 whole entry, looked up): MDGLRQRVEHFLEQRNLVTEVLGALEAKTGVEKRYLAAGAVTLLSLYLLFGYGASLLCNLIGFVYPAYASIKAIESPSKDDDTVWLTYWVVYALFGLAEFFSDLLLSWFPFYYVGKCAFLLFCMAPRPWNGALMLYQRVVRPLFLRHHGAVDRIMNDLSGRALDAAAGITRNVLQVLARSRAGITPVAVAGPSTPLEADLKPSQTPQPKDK
inactive: erlotinib -0.023 | [1] -0.026 | [2] 0.008 | [3] 0.077 | [4] -0.06 | [5] -0.029 | [6] -0.069 | [7] 0.021 | [8] -0.022 | IRAK-1-4 Inhibitor I -0.05 | ibrutinib -0.026 | [9] -0.026 | ralimetinib 0.018 | [10] -0.029 | [11] -0.067 | [12] -0.006 | [13] -0.066 | [14] 0.084 | [15] 0.055 | [16] 0.038

RASA3 (UniProt Q14644)
Chain of UniProt Q14644 (Q14644 whole entry, looked up): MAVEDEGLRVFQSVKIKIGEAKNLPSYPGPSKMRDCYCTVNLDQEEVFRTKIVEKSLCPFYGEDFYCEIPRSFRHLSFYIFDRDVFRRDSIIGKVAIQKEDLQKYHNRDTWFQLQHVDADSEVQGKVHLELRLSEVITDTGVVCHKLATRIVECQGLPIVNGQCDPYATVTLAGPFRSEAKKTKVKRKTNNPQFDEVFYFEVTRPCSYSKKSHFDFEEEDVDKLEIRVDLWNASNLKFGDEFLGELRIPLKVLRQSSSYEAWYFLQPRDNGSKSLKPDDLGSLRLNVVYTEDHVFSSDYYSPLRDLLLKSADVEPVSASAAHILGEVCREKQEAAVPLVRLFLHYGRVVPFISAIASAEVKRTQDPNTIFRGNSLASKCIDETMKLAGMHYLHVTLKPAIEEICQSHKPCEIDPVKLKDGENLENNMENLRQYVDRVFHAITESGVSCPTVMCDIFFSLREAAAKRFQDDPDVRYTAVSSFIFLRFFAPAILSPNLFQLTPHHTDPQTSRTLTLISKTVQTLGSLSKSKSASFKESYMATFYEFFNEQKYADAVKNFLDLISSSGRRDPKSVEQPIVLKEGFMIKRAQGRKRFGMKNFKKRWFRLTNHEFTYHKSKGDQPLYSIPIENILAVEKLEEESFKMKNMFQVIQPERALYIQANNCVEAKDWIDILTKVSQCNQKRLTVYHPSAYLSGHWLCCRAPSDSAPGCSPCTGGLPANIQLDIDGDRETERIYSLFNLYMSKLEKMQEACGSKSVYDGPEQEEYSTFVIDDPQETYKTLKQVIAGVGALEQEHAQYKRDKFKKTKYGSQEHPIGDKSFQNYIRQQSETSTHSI
inactive: erlotinib 0.02 | [1] -0.089 | [2] 0.045 | [3] -0.001 | [4] 0.046 | [5] 0.021 | [6] 0.004 | [7] -0.043 | [8] -0.005 | IRAK-1-4 Inhibitor I 0.02 | ibrutinib 0 | [9] -0.031 | ralimetinib -0.012 | [10] -0.054 | [11] 0.02 | [12] -0.048 | [13] 0.031 | [14] -0.026 | [15] -0.018 | [16] -0.078

RPLP0P6 (UniProt Q8NHW5)
inactive: erlotinib -0.003 | [1] -0.069 | [2] -0.034 | [3] 0.026 | [4] -0.05 | [5] 0.009 | [6] 0.03 | [7] 0.024 | [8] 0.004 | IRAK-1-4 Inhibitor I 0.008 | ibrutinib 0.064 | [9] -0.005 | ralimetinib -0.01 | [10] -0.02 | [11] -0.009 | [12] -0.052 | [13] -0.028 | [14] 0.015 | [15] 0.01 | [16] -0.017

RBM8A (UniProt Q9Y5S9)
inactive: erlotinib -0.061 | [1] 0.035 | [2] -0.002 | [3] 0.069 | [4] -0.042 | [5] 0.029 | [6] 0.093 | [7] 0.086 | [8] -0.076 | IRAK-1-4 Inhibitor I -0.059 | ibrutinib -0.001 | [9] -0.016 | ralimetinib -0.011 | [10] 0.057 | [11] -0.038 | [12] -0.004 | [13] 0.066 | [14] -0.101 | [15] 0.035 | [16] 0.027

RFWD3 (UniProt Q6PCD5)
Chain of UniProt Q6PCD5 (Q6PCD5 whole entry, looked up): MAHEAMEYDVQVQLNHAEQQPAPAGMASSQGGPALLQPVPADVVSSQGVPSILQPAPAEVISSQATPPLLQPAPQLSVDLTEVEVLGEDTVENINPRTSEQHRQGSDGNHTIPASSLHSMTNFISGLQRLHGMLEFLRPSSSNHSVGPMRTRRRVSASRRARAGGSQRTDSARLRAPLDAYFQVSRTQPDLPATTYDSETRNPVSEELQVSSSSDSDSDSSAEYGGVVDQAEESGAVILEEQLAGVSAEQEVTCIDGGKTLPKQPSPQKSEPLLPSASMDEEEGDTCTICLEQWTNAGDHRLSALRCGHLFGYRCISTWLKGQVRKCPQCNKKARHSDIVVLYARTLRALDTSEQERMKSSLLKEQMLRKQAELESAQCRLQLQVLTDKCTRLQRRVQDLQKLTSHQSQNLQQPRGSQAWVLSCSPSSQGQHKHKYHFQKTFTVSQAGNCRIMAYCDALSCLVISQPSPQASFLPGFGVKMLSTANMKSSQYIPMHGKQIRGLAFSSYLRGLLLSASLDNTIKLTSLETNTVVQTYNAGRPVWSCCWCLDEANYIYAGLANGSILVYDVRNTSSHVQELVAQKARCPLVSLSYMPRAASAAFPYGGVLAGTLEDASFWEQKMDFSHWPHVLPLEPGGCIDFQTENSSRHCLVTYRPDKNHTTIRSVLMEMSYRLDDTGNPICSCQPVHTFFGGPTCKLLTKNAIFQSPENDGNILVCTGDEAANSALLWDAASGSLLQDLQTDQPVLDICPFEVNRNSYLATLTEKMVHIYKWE
inactive: erlotinib -0.12 | [1] 0.005 | [2] 0.048 | [3] -0.061 | [4] 0.062 | [5] 0.029 | [6] -0.039 | [7] -0.086 | [8] 0.053 | IRAK-1-4 Inhibitor I 0.054 | ibrutinib -0.001 | ralimetinib 0.039 | [10] -0.059 | [11] 0.066 | [12] 0.059 | [13] -0.06 | [14] 0.087 | [15] -0.007
